Screens: PubChem BioAssay, Broad Institute
A selection: hits, their analogues and other compounds. The true share with any hit is near 2.9%.
Wnt act: Wnt/beta-catenin pathway activators, primary screen, cell-based, plate reader, single point | Wnt/beta-catenin reporter cell assay, activator | activation, % at 9.35 µM | 300,000 compounds, 1.2% hits | AID 743398, 2014; in the data active = activation above about 30%, passing the limit was not always enough; inconclusive = no clear call, values can overlap the other calls;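 note: 0% = neutral control wells and 100% = positive control wells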
PvdQ inh: P. aeruginosa PvdQ acylase inhibitors, primary screen, biochemical, fluorescence, plate reader and imaging, single point; purified PvdQ acylase; AID 488965, 2010; inhibition, % at 10 µM; 340,000 compounds, 0.063% hits; PvdQ acylase [Pseudomonas aeruginosa LESB58]; in the data active = inhibition above about 30%, passing the limit was not always enough; inconclusive = no clear call, values can overlap the other calls;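 note: 0% = vehicle neutral wells and 100% = reference inhibitor wells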
Vif inh: HIV Vif self-association inhibitors, primary screen, imaging, HEK293T, single point; 340,000 compounds, 0.35% hits; inhibition, % at 7.49 µM; AID 602346, 2012; HEK293T cells, Vif self-association by quenched fluorescence, 24 h; in the data active = inhibition above about 50%, passing the limit was not always enough; inconclusive = no clear call, values can overlap the other calls; inactive = below about 31%
esBAF inh: Bmi1 luciferase reporter increase in mESCs, primary screen, esBAF inhibitor project, mouse ES cells, Bmi1 luciferase knock-in, single point; 24 h; 100% = twice the neutral-well signal; reporter increase, % at 12.5 µM; 350,000 compounds, 2% hits; in the data active = activation above about 40%; inconclusive = no clear call, values can overlap the other calls;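 note: 0% = median of the plate's neutral control wells and 100% = double that signal; a rise in the Bmi1 reporter signal indicates esBAF inhibition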
MITF TRPM1 HTS: activators of MITF-driven TRPM1 promoter reporter, primary screen, cell-based, SK-MEL-5, luciferase, single point; AID 588334, 2011; SK-MEL-5 TRPM1-promoter luciferase, 24 h; % of positive control, neutral wells = 0; activation, % at 12.5 µM; 300,000 compounds, 0.75% hits;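 active = mean activation of at least 80% with every replicate also reaching 80%; inconclusive = mean reaches 80% but some replicate falls short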;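 note: 0% = neutral control wells and 100% = parthenolide positive control wells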
N-glyco inh: increase of ERlucT glycosylation luciferase signal, primary screen, N-linked glycosylation inhibitor project, D54 ERlucT cells, luminescence, set 2; D54 ERlucT glycosylation luciferase reporter, 24 h; percent of 100 nM tunicamycin response; reporter increase, % at 12.5 µM; 360,000 compounds, 0.23% hits;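 active = mean luciferase reporter signal, scaled so untreated is 0 and the glycosylation-blocking control 100, at or above a set limit in every replicate; inconclusive = mean reaches the limit but not every replicate does; inactive = mean below the limit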;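 note: luciferase carries N-glycosylation sites so blocking glycosylation raises the light; 0% = median of neutral control wells and 100% = median of 100 nM tunicamycin wells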
* = called active by the depositor; ? = inconclusive; nt = no result shown.

SMILES	Wnt act	PvdQ inh	Vif inh	esBAF inh	MITF TRPM1 HTS	N-glyco inh
C[C@@H]1CN([C@@H](C)CO)C(=O)c2cc(NS(=O)(=O)c3cn(C)cn3)ccc2O[C@H]1CN(C)Cc1ccc(Cl)c(Cl)c1	nt	nt	nt	-1	nt	nt
CC(=O)N(C)C[C@@H]1Oc2cc(-c3ccc(C)cc3)ccc2S(=O)(=O)N([C@H](C)CO)C[C@H]1C	nt	nt	nt	4	nt	nt
CCOC(=O)c1c(C)[nH]c(N=Nc2cccc(OC)c2)c1C	45*	-12	-6	66*	130*	-9
Fc1ccc(N2C(=S)SC(=Nc3ccccc3)C2=Nc2ccccc2)cc1	58*	-2	4	nt	68	4
O=C(NCCN1CCOCC1)c1cc(-c2ccccc2)on1	47*	-3	1	19	7	13
Oc1cccc2c3c(oc12)CCCC3	11	nt	70*	35	nt	-1
O=C(C[C@H]1CC[C@H]2[C@@H](COC[C@@H](O)CN2S(=O)(=O)c2ccc(Cl)cc2)O1)NCCN1CCCC1	nt	nt	nt	1	nt	nt
CN(C)c1ccc2c(c1)[C@@H]1C[C@@H](CC(=O)NCc3ccccc3F)O[C@@H](CO)[C@@H]1O2	nt	nt	nt	-6	nt	nt
Nc1ncnc2c1ncn2[C@@H]1O[C@H](CO)C[C@H]1O	9	8	56*	19	6	5
Cc1ccc(N(Cc2cc3ccc(C)cc3[nH]c2=O)C(=O)c2ccco2)cc1	2	0	3	nt	0	-3
Cc1c(NC(=O)c2cc3ccccc3oc2=O)c(=O)n(-c2ccccc2)n1C	24	5	90*	?	37	-1
O=c1[nH]c2c(=O)[nH]cnc2nc1-c1ccccc1	-3	-9	-3	nt	nt	0
COc1ccc(CCNC(=O)CSc2nc3ccsc3c(=O)n2Cc2ccccn2)cc1OC	3	nt	-14	43*	nt	1
O=C(COc1ccccc1C(=O)c1cnn(-c2ccccc2)c1)Nc1ccccc1	?	0	-9	49*	64	-2
CCN(CC(=O)Nc1ccc(NC(C)=O)cc1)C(=O)c1ccc(COc2ccc(C(C)(C)C)cc2)cc1	-2	-8	-18	16	-10	-5
COc1ccc2[nH]c(=O)c(CNc3ccccc3OC)cc2c1	-1	-13	0	2	-5	0
C[C@H](CO)N1C[C@H](C)[C@H](CN(C)Cc2ccncc2)Oc2ncc(C#CCC3CCCC3)cc2C1=O	nt	nt	nt	5	nt	nt
CN(Cc1cnn(C)c1)C(=O)c1cc(COc2c(F)cccc2F)on1	nt	-16	17	47*	15	1
Cc1ccc(NC(=O)c2sccc2C)nc1	52*	-17	6	-16	23	-11
C[C@@H]1CCCCO[C@H](CN(C)C(=O)Nc2ccc3c(c2)OCO3)[C@H](C)CN([C@@H](C)CO)C(=O)c2cc(NS(C)(=O)=O)ccc2O1	nt	nt	nt	4	nt	nt
O=C(Nc1ccc(Cl)cc1F)c1ccccc1Br	49*	-2	-3	nt	65	-5
COC(=O)c1ccc(NC(=O)Cc2ccccc2)cc1	39*	-14	3	nt	nt	0
Cc1cc(N)n2ncc(-c3ccc(Cl)cc3)c2n1	nt	-9	1	nt	39	-3
COc1ccc2oc(C(=O)N3CCCc4ccccc43)c(C)c2c1	0	-12	-6	75*	68	-4
Cc1noc(C)c1S(=O)(=O)N(C)C[C@@H]1Oc2ccc(NS(=O)(=O)c3ccc(Cl)cc3)cc2C(=O)N([C@H](C)CO)C[C@@H]1C	nt	nt	nt	-1	nt	nt
SMILES	Wnt act	PvdQ inh	Vif inh	esBAF inh	MITF TRPM1 HTS	N-glyco inh
CC(C)OC(=O)CC(=O)CSc1nc2c(cc1C#N)CCCCC2	nt	-15	-7	nt	43	-2
CO[C@H]1CN(C)C(=O)c2cc(NC(=O)Nc3ccccc3)ccc2OC[C@H](C)N(C(=O)Nc2c(C)noc2C)C[C@H]1C	nt	nt	nt	5	nt	nt
Cc1ccsc1/C=N/Nc1ccc(F)cc1F	10	-17	10	nt	95*	-1
N#C/C(=C(/O)c1ccco1)c1nc2ccccc2s1	4	8	-3	58*	43	2
O=C(Nc1ccccc1)N[C@@H]1CC[C@H](CCNS(=O)(=O)c2cccc(F)c2)O[C@@H]1CO	nt	nt	nt	1	nt	nt
CC(C)(C)c1cc(NCCCn2ccnc2)n2ncc(-c3ccc(Cl)cc3)c2n1	nt	-12	-3	27	65	-9
CCN1/C(=C2/SC(=S)N(NC(C)=O)C2=O)Sc2ccc(OC)cc21	-1	1	71*	35	nt	-1
CC(C)c1ccc(N=C2N=C(N)c3ccccc32)cc1	49*	-1	1	nt	-1	-8
COC(=O)c1cc(=O)n(Cc2cccs2)c(=Nc2ccc(F)cc2)s1	-2	-2	0	-3	nt	22
CO[C@H]1CN(C)C(=O)c2ccc(NC(=O)Cc3ccccc3)cc2OC[C@H](C)N(C(=O)c2ccccc2F)C[C@H]1C	nt	nt	nt	2	nt	nt
COc1ccc(NC(=O)c2cc(C)on2)cc1	34*	-8	-2	38	75	-3
OCCSc1ncnc2c1oc1ccccc12	nt	2	-14	nt	12	1
O=C(NCc1cccs1)c1cc(-c2ccc(O)cc2)on1	37*	-2	-1	?	58	-1
O=C(O)c1cccc([N+](=O)[O-])c1C(=O)Nc1nc2ccccc2s1	1	-14	3	nt	-13	0
O=C(NCCCN1CCOCC1)c1cc(-c2ccc(O)cc2)on1	8	11	-18	5	nt	-5
CC(C)C#Cc1ccc([C@@H]2[C@H](C#N)N(C(=O)C3CC3)[C@H]2CO)cc1	nt	nt	nt	0	nt	nt
O=C(C1CCC1)N1CC[C@@H]2[C@H](CO)Nc3ccc(-c4cccc(F)c4)cc3[C@@H]21	nt	nt	nt	-6	nt	nt
CC(=O)Nc1ccc(CNc2nc(NC(C)C)nc3cc(-c4ccccc4)sc23)cc1	-3	nt	20	21	nt	-8
Cc1cc(C)cc(Nc2ncnc3nc[nH]c23)c1	7	-6	-2	2	17	1
CC(=NNS(=O)(=O)c1ccc([N+](=O)[O-])cc1)c1ccc(C)cc1	1	2	1	1	-3	1
CC(C)(C)C(=O)Nc1ccc(C(=O)Nc2cccnc2)cc1	49*	-9	-2	21	69	-2
c1ccc2c(C3OCC4(CCCCC4)CO3)cccc2c1	-5	nt	0	45*	nt	-3
CCN(CC)CCNc1ccc(CO)c2sc3ccccc3c(=O)c12	1	-3	6	10	-26	21
